Results filed as inconclusive are left out. Active and inactive are the calls of the source.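 The calls were made as follows, unless noted: active = normalized viability below 100% at a tested concentration; inactive = the rest.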
Key:
[1] = growth inhibition of DIPG glioma cells, dose response, cell-based, SU-DIPG-XVII, MIPE5.0, CellTiter-Glo, qHTS (AID 1347060; cut-off not given, nearly all actives have AC50 up to about 26 µM;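 as to AC50: cells exposed to compound for 48 hours before viability readout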); conditions: SU-DIPG-XVII viability, CellTiter-Glo ATP luminescence
[2] = viability loss in pontine glioma line – cell-based, SU-DIPG-XXV, MIPE5.0, CellTiter-Glo, qHTS, dose response (AID 1347065; cut-off not given, nearly all actives have AC50 up to about 26 µM;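 also: cells exposed to compound for 48 hours before ATP readout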); conditions: CellTiter-Glo ATP luminescence
[3] = SU-DIPG-XXV glioma cell viability, MIPE5.0 library, qHTS (AID 1347068; cut-off not given, nearly all actives have IC50 up to about 30 µM;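 as to IC50: cells exposed to compound for 48 hours before viability readout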)
[4] = JHH-DIPG-1 glioma cell viability, MIPE5.0 library, CellTiter-Glo luminescence, qHTS (AID 1347067; cut-off not given, nearly all actives have AC50 up to about 26 µM;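 also: cells exposed to compound for 48 hours before readout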); conditions: JHH-DIPG-1 glioma viability, CellTiter-Glo ATP luminescence
[5] = sensitizers of A549 cells to miR-34 induction, primary screen, imaging, A549 dox-inducible miR-34, nuclei and caspase counts (AID 1347080;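 active = compounds whose cell count with miR-34 switched on is under 0.7 times the count with it off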); conditions: A549 miR-34 inducible, Hoechst nuclei count, 48 h
[6] = viability rescue of complex I mutant cybrids, primary screen, cell-based, galactose medium, ATP luminescence (AID 1645843;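 active = z-score of at least 1.8 in each of two replicates, scored against plate mean and spread of sample wells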;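 also: positive z means more ATP and so rescue of galactose-driven cybrid death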); conditions: complex I mutant cybrid cells, 72 h, stronger effect = higher value
[7] = liver-stage malaria parasite growth inhibition, primary screen, cell-based, HepG2, luciferase luminescence, HepG2 viability (AID 624349; in the data active = parasite load remaining mostly below about 12%, no sharp cut-off; inactive = mostly above about 10%;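 also: 100% = mean of DMSO negative control wells on the same plate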); conditions: P. berghei liver stage in HepG2, luciferase luminescence, concentration not given here; parasite load remaining: stronger effect = lower value; viability: measured here: HepG2 viability without parasites
[8] = survival rescue of mitochondrial mutant cells in low glucose, primary screen, MELAS cybrids, Rieske KO mouse fibroblasts, CellTiter-Glo (AID 1508586;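 active = mean z-score across replicates of 1.96 or higher in either the MELAS or the Rieske mutant cell line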;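 also: z relative to plate mean and SD of compound and empty wells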)
[9] = ovarian cancer cell viability with rucaparib, profiling panel, oncology-focused library, rucaparib conditional (AID 1508598); conditions: patient-derived ovarian cancer cells, CellTiter-Glo viability, 144 h, stronger effect = lower value
[10] = SU-DIPG-VI glioma cell viability, MIPE4.0 library, CellTiter-Glo luminescence, qHTS (AID 1347066; cut-off not given, nearly all actives have AC50 up to about 30 µM;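 also: cells exposed to compound for 48 hours before readout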); conditions: CellTiter-Glo ATP luminescence
[11] = stronger effect = lower value, cell number ratio, induced over uninduced
[12] = measured here: relative caspase fold change +Dox/-Dox
[13] = measured here: total cells with miR-34 induction, stronger effect = lower value
[14] = measured here: total cells without miR-34 induction
[15] = MELAS cybrid survival, CellTiter-Glo 48 h, stronger effect = higher value
[16] = Rieske KO mouse fibroblast survival, CellTiter-Glo 72 h
[17] = at 0.000305 µM, OCI-C5x cells, with rucaparib 10 µM, 100% = cells with rucaparib alone
[18] = at 0.000305 µM, OCI-C5x cells, without rucaparib
[19] = at 0.000305 µM, OCI-P5x cells, with rucaparib 20 µM, 100% = cells with rucaparib alone
[20] = at 0.000305 µM, OCI-P5x cells, without rucaparib
[21] = at 0.00122 µM, OCI-C5x cells, with rucaparib 10 µM, 100% = cells with rucaparib alone
[22] = at 0.00122 µM, OCI-C5x cells, without rucaparib
[23] = at 0.00122 µM, OCI-P5x cells, with rucaparib 20 µM, 100% = cells with rucaparib alone
[24] = at 0.00122 µM, OCI-P5x cells, without rucaparib
[25] = at 0.00488 µM, OCI-C5x cells, with rucaparib 10 µM, 100% = cells with rucaparib alone
[26] = at 0.00488 µM, OCI-C5x cells, without rucaparib
[27] = at 0.00488 µM, OCI-P5x cells, with rucaparib 20 µM, 100% = cells with rucaparib alone
[28] = at 0.00488 µM, OCI-P5x cells, without rucaparib
[29] = at 0.0195 µM, OCI-C5x cells, with rucaparib 10 µM, 100% = cells with rucaparib alone
[30] = at 0.0195 µM, OCI-C5x cells, without rucaparib
[31] = at 0.0195 µM, OCI-P5x cells, with rucaparib 20 µM, 100% = cells with rucaparib alone
[32] = at 0.0195 µM, OCI-P5x cells, without rucaparib
[33] = at 0.0781 µM, OCI-C5x cells, with rucaparib 10 µM, 100% = cells with rucaparib alone
[34] = at 0.0781 µM, OCI-C5x cells, without rucaparib
[35] = at 0.0781 µM, OCI-P5x cells, with rucaparib 20 µM, 100% = cells with rucaparib alone
[36] = at 0.0781 µM, OCI-P5x cells, without rucaparib
[37] = at 0.313 µM, OCI-C5x cells, with rucaparib 10 µM, 100% = cells with rucaparib alone
[38] = at 0.313 µM, OCI-C5x cells, without rucaparib
[39] = at 0.313 µM, OCI-P5x cells, with rucaparib 20 µM, 100% = cells with rucaparib alone
[40] = at 0.313 µM, OCI-P5x cells, without rucaparib
[41] = at 1.25 µM, OCI-C5x cells, with rucaparib 10 µM, 100% = cells with rucaparib alone
[42] = at 1.25 µM, OCI-C5x cells, without rucaparib
[43] = at 1.25 µM, OCI-P5x cells, with rucaparib 20 µM, 100% = cells with rucaparib alone
[44] = at 1.25 µM, OCI-P5x cells, without rucaparib
[45] = at 5 µM, OCI-C5x cells, with rucaparib 10 µM, 100% = cells with rucaparib alone
[46] = at 5 µM, OCI-C5x cells, without rucaparib
[47] = at 5 µM, OCI-P5x cells, with rucaparib 20 µM, 100% = cells with rucaparib alone
[48] = at 5 µM, OCI-P5x cells, without rucaparib

CCNCCS(=O)(=O)NC[C@@]1(c2ccccc2)SC(NC(=O)C(C)(C)C)=NN1C(=O)C(C)(C)C
AC50 [1]: 0.00742 µM (active)
AC50 [2]: 0.00468 µM (active)
IC50 [3]: 0.00296 µM (active)

CN(C)c1ccc(Nc2nc(N)n(C(=O)c3c(F)cccc3F)n2)cc1
AC50 [1]: 8.33 µM (active)
AC50 [2]: 5.25 µM (active)
IC50 [3]: 14.8 µM (active)

Cn1ncc(NC(=O)c2nc(-c3c(F)cccc3F)sc2N)c1N1CC[C@@H](N)[C@H](F)CC1
outcome [1]: inactive
outcome [4]: inactive

Cn1cc(-c2ccc(F)c(C(F)(F)F)c2)nc1C1CCN(c2ncnc3[nH]ncc23)CC1
outcome [1]: inactive
outcome [2]: inactive
outcome [3]: inactive

CC(C)(c1ccc(OCC(O)CO)cc1)c1ccc(OCC(O)CCl)cc1 (stereo not drawn)
outcome [1]: inactive
outcome [4]: inactive
outcome [3]: inactive

Cc1c(O)cccc1C(=O)NC(CSc1ccccc1)C(O)CN1CC2CCCCC2CC1C(=O)NC(C)(C)C (stereo not drawn)
AC50 [1]: 20.9 µM (active)
AC50 [2]: 20.9 µM (active)
IC50 [3]: 18.6 µM (active)
fold change [5, 11]: 1.31 (inactive)
fold change [5, 12]: 0.935
cell count [5, 13]: 2190
cell count [5, 14]: 1680
z-score [6]: -1.88 (inactive)

COc1cc2ncnc(Nc3ccc(O)c(Br)c3)c2cc1OC
parasite load remaining [7]: 33.2% (inactive)
viability [7]: 98.7%
AC50 [1]: 16.6 µM (active)
AC50 [2]: 14.8 µM (active)
AC50 [4]: 13.2 µM (active)
fold change [5, 11]: 0.645 (active)
fold change [5, 12]: 0.931
cell count [5, 13]: 3410
cell count [5, 14]: 5290
z-score [8, 15]: -0.521 (inactive)
z-score [8, 16]: -0.0359

COC(=O)[C@H]1[C@@H](O)[C@@]2(O)c3c(OC)cc(O[C@@H]4O[C@@H]([C@@H](O)CO)CO[C@H]4OC)cc3O[C@@]2(c2ccc(OC)cc2)[C@@H]1c1ccccc1
AC50 [1]: 8.33 µM (active)
AC50 [2]: 5.25 µM (active)
outcome [3]: inactive

COc1cc(C(N)=O)ccc1NC(=O)[C@@H]1N[C@@H](CC(C)(C)C)[C@@]2(C(=O)Nc3cc(Cl)ccc32)[C@H]1c1cccc(Cl)c1F
AC50 [1]: 23.5 µM (active)
AC50 [4]: 23.5 µM (active)
IC50 [3]: 16.6 µM (active)

C=CC(=O)N1CC(N2CCN(C(=O)CNc3cc(C4(C)CC4)c(Cl)cc3O)CC2)C1
outcome [1]: inactive
outcome [2]: inactive
outcome [3]: inactive

Cc1cc(N2CCOCC2)ccc1Nc1nc(NC2CCCCC2)c2[nH]cnc2n1
AC50 [1]: 2.35 µM (active)
AC50 [2]: 7.42 µM (active)
AC50 [4]: 14.8 µM (active)
IC50 [3]: 20.9 µM (active)
fold change [5, 11]: 0.907 (inactive)
fold change [5, 12]: 0.505
cell count [5, 13]: 3720
cell count [5, 14]: 4100
z-score [8, 15]: -0.538 (inactive)
z-score [8, 16]: -2.79

COc1ccc(CNc2nc(N(CCO)CCO)nc3c2ncn3C(C)C)cc1
parasite load remaining [7]: 40.6% (inactive)
viability [7]: 84%
AC50 [1]: 7.42 µM (active)
AC50 [2]: 10.5 µM (active)
AC50 [4]: 5.25 µM (active)
IC50 [3]: 11.8 µM (active)

Cc1cnc(-c2ccccc2C(C)C)nc1NCc1ccc(-n2ccnn2)cc1
outcome [1]: inactive
outcome [2]: inactive
outcome [4]: inactive
outcome [3]: inactive
fold change [5, 11]: 0.905 (inactive)
fold change [5, 12]: 0.465
cell count [5, 13]: 7550
cell count [5, 14]: 8340
z-score [8, 15]: -0.372 (inactive)
z-score [8, 16]: 0.422
viability [9, 17]: 118% (inactive)
viability [9, 18]: 116% (inactive)
viability [9, 19]: 101% (inactive)
viability [9, 20]: 100% (inactive)
viability [9, 21]: 132% (inactive)
viability [9, 22]: 118% (inactive)
viability [9, 23]: 95.9% (active)
viability [9, 24]: 102% (inactive)
viability [9, 25]: 132% (inactive)
viability [9, 26]: 120% (inactive)
viability [9, 27]: 98.5% (active)
viability [9, 28]: 102% (inactive)
viability [9, 29]: 123% (inactive)
viability [9, 30]: 110% (inactive)
viability [9, 31]: 103% (inactive)
viability [9, 32]: 97.4% (active)
viability [9, 33]: 123% (inactive)
viability [9, 34]: 118% (inactive)
viability [9, 35]: 100% (inactive)
viability [9, 36]: 97.6% (active)
viability [9, 37]: 126% (inactive)
viability [9, 38]: 126% (inactive)
viability [9, 39]: 96.4% (active)
viability [9, 40]: 101% (inactive)
viability [9, 41]: 127% (inactive)
viability [9, 42]: 119% (inactive)
viability [9, 43]: 104% (inactive)
viability [9, 44]: 96.9% (active)
viability [9, 45]: 129% (inactive)
viability [9, 46]: 130% (inactive)
viability [9, 47]: 94.5% (active)
viability [9, 48]: 97.8% (active)

NC(=O)[C@@H](CCC(F)(F)F)N(Cc1ccc(-c2ncon2)cc1F)S(=O)(=O)c1ccc(Cl)cc1
outcome [1]: inactive
outcome [10]: inactive
outcome [4]: inactive

CO[C@@H]1[C@H](N(C)C(=O)c2ccccc2)C[C@H]2O[C@]1(C)n1c3ccccc3c3c4c(c5c6ccccc6n2c5c31)C(=O)NC4
AC50 [1]: 1.66 µM (active)
outcome [10]: inactive

CC(C)NCCCn1c(Sc2cc(Cl)cc(Cl)c2)nc2c(N)ncnc21
outcome [1]: inactive
outcome [4]: inactive
outcome [3]: inactive

CC(C)Oc1ccc(C(=O)N[C@H](CNC(=O)CN(C)C)Cc2ccc(-c3cn4cccc([C@H](C)O)c4n3)cc2)cc1Cl
AC50 [1]: 0.0525 µM (active)
AC50 [2]: 0.0295 µM (active)
outcome [4]: inactive
viability [9, 17]: 116% (inactive)
viability [9, 18]: 118% (inactive)
viability [9, 19]: 118% (inactive)
viability [9, 20]: 103% (inactive)
viability [9, 21]: 112% (inactive)
viability [9, 22]: 123% (inactive)
viability [9, 23]: 107% (inactive)
viability [9, 24]: 107% (inactive)
viability [9, 25]: 117% (inactive)
viability [9, 26]: 115% (inactive)
viability [9, 27]: 107% (inactive)
viability [9, 28]: 101% (inactive)
viability [9, 29]: 69.6% (active)
viability [9, 30]: 73.7% (active)
viability [9, 31]: 76.4% (active)
viability [9, 32]: 38.4% (active)
viability [9, 33]: 57.4% (active)
viability [9, 34]: 72.4% (active)
viability [9, 35]: 66.4% (active)
viability [9, 36]: 30.8% (active)
viability [9, 37]: 57.8% (active)
viability [9, 38]: 65% (active)
viability [9, 39]: 62.3% (active)
viability [9, 40]: 28.3% (active)
viability [9, 41]: 61.8% (active)
viability [9, 42]: 72.8% (active)
viability [9, 43]: 62.6% (active)
viability [9, 44]: 26.8% (active)
viability [9, 45]: 79.5% (active)
viability [9, 46]: 89.6% (active)
viability [9, 47]: 63.4% (active)
viability [9, 48]: 25.3% (active)
